Assay results from PubChem BioAssay (NCI).
About 83,000 compounds went through this panel and 20% of them were active in at least one assay; those are over-represented in the sample as a whole.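 Negative percent growth values reflect cell death: -40 means 40% of the cells present at the start died, and -100 means all died.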 Values without a mark were called inactive. Calls of active or inactive are those of the source. The calls were made as follows: active = growth percent below 10; inactive = the rest.

Tests used:
Assay in all cases: NCI-60 one-dose screen, 48 h (100 = growth as untreated, 0 = no growth, -100 = all killed)
Details in all cases: 10 µM unless noted
HCT-15 colon = system: HCT-15 colon
HT29 colon = system: HT29 colon
SNB-75 CNS = system: SNB-75 CNS
SNB-19 CNS = system: SNB-19 CNS
U251 CNS = system: U251 CNS
PC-3 prostate = system: PC-3 prostate
SK-MEL-5 melanoma = system: SK-MEL-5 melanoma
UACC-62 melanoma = system: UACC-62 melanoma
LOX IMVI melanoma = system: LOX IMVI melanoma
SK-MEL-28 melanoma = system: SK-MEL-28 melanoma

SMILES	growth (HCT-15 colon)	growth (HT29 colon)	growth (SNB-75 CNS)	growth (SNB-19 CNS) [%]	growth (U251 CNS) [%]	growth (PC-3 prostate) [%]	growth (SK-MEL-5 melanoma)	growth (UACC-62 melanoma) [%]	growth (LOX IMVI melanoma)	growth (SK-MEL-28 melanoma) [%]
O=C(NCc1ccc2c(c1)OCO2)NCC1CCCC(CNC(=O)NCc2ccc3c(c2)OCO3)C1 (stereo not given)	99.2%	110%	97.3%	87.7	103	102	102%	95.8	97.9%	
CCOC(=O)c1c2c(n3c1NCC3)-c1ccccc1C2=O	99.3%	98.1%	83.5%	99.3	101	91.1	93.3%	98.6	97.9%	103
COc1ccc(C2=C/C(=C\c3ccc(Cl)cc3)C(=O)N2/N=C/c2ccc(Cl)cc2)cc1	98.8%	86.8%	105%	96.7	84.5	91.4	99.5%	84.4	99.1%	
CC1(C)O[C@H]2OC3CCC(=O)CC3(O)[C@H]2O1 (stereo not given in full)	111%	98.6%	95.1%	107	96.5	82	98.8%	107	96.7%	
Cc1[nH]c(C(=O)Nc2ccc(C(N)=O)cc2NC(C)C)c(Cl)c1Cl	92.9%	106%	69%	103	91.4	77.4	88.1%	91.4	96.2%	
Cc1nn(-c2ccccc2)c(/N=C/N(C)C)c1/C=C/C(=O)c1ccc(Cl)cc1	62.7%	95.4%	91.6%	100	95.1	85.9	89.3%	88.3	49%	
O=C(/C=C/c1ccc(Br)cc1)c1ccc(-n2cc(CN3CCN(c4cc5c(cc4F)c(=O)c(C(=O)O)cn5C4CC4)CC3)nn2)cc1	95%	91.7%	93.6%	86.9	71.2	82	91.1%	83	50.4%	
CC12CCC(/C(=C/NNc3ccc([N+](=O)[O-])cc3[N+](=O)[O-])C1=O)C2(C)C (stereo not given)	23%	52.6%	136%	94.1	58.4	59.5	65.5%	64.5	56.5%	
Fc1ccc2c(c1)c(-c1nc(-c3c[nH]c4ncccc34)cs1)cn2CCCN1CCOCC1	24.5%	12.9%	41.2%	62.7	30.4	31.9	43.7%	69.5	33.1%	
COCC[C@H]1CCC/C=C/[C@@H]2C[C@H](O)C[C@H]2[C@H](O)/C=C/C(=O)O1	9.76% (active)	-13.8% (active)	33.9%	30.2	15.5	20.5	-92% (active)	21.7	-62.3% (active)	
COCCCOc1cc(C[C@@H](C[C@H](N)[C@@H](O)C[C@H](C(=O)NCC(C)(C)C(N)=O)C(C)C)C(C)C)ccc1OC	111%	106%	88.4%	106	98.7	90.7	106%	102	95%	
CN(CCC#N)c1ccc(/C=C2\NC(=O)NC2=O)cc1	104%	82.4%	102%	102	112	94.8	102%	91.1	87.9%	109
COc1ccc(C2C3=C(COC3=O)N(CCO)c3cc4c(cc32)OCCO4)cc1OC (stereo not given)	31.3%	4.76% (active)	-8.37% (active)	37.4	26.4	23.8	21%	18.1	42.1%	48.7
O=C(CSc1nnc2sc(Nc3cccc(Cl)c3)nn12)c1ccc(F)cc1	92.3%	90.5%	104%	95.5	97.9	85	98.5%	82.7	91.7%	104
O=C1Nc2ccccc2C2c3cccn3-c3ccccc3N12 (stereo not given)	53.9%	31.7%	40%	88.9	60.2	66.9	80%	57.6	74.2%	94.1
CN(C)c1ccc(/C=C/C(=O)c2ccc(Nc3nc(Nc4ccc(F)cc4)nc(Nc4ccc(Cl)cc4)n3)cc2)cc1	57%	60.7%	76.9%	92.7	67.9	57.2	50.2%	75.2	75.6%	74.3
CCOC(=O)c1c(-c2ccc(Cl)cc2)c(C#N)c2c(C#N)c(N)nn2c1N	47.2%	49.7%	79.8%	74.7	66.4	59.3	52.3%	46.4	65.8%	62.6
CCCCn1sc(=O)n(Cc2ccc(CNC(=O)OCc3ccc4c(Br)cc(Br)c(O)c4n3)cc2)c1=O	9.07% (active)	96.4%	14.4%	37.4	11.2	18.9	-35.2% (active)	37.6	22.9%	67.4
CCCCc1oc2ccccc2c1C(=O)c1ccc(O)cc1	81.6%	103%	62.4%	91.1	85.8	73	82.6%	69.1	82.7%	116
Cc1ccccc1OCC(O)COc1ccccc1C	79.1%	103%	112%	94.9	86.1	94.8	93.6%	81.9	97.6%	101
O=C(O)c1cccc(N/C=C/C(=O)c2cc3cc(Br)ccc3oc2=O)c1	93.2%	108%	83.7%	94	96.9	93.8	97.7%	94.2	97.9%	104
C[C@@H](CO)[C@@H]1CC[C@]2(C(=O)N3CCN(C)CC3)CC[C@]3(C)[C@H](CC[C@@H]4[C@@]5(C)CC[C@H](O)C(C)(C)[C@@H]5CC[C@]43C)[C@@H]12	44.3%	17.6%	91.4%	68.7	24.1	64.1	82.9%	78.3	38.7%	106
Cc1ccc(C)c2c1C(O)(C#Cc1ccccc1)c1ccccc1C2(O)C#Cc1ccccc1 (stereo not given)	27.7%	38.9%	48.3%	70.4	34.3	29.4	36.8%	53.4	42.5%	80.4
Cc1ccccc1CNc1c2ccccc2nc2ccccc12	14.6%	8.87% (active)	45.3%	27.1	21.3	25.6	33.9%	46.7	9.12% (active)	58.3
CCOC(=O)c1c(C)nn(CC(O)c2ccccc2)c1NC(=O)Nc1cccc(F)c1 (stereo not given)	85.2%	96%	77.3%	94.8	93.4	76.8	94.7%	77.2	95%	104
N#Cc1c(Nc2ccc(F)cc2)n[nH]c1-c1cccs1	97.7%	114%	85.6%	85.6	102	95.7	97.1%	76.9	95.1%	105
CC(C)(C)C(=O)/C=C/c1ccc([N+](=O)[O-])cc1	42.1%	50.2%	81.1%	66.9	58	55.3	81.7%	74.4	36.9%	92.1
